Growth inhibition data for 10 molecules are collected here from PubChem BioAssay (NCI).

This is part of a sample that, as a whole, favours compounds with a hit. Of some 79,000 tested, about 15% had one in any assay. A number with no mark means an inactive call. The source made the active and inactive calls. Cut-off read from the data, not from the text of the source: active = growth inhibition above about 70%; inactive = the rest.

Test [1] is described as follows: NCI Yeast Anticancer Drug Screen. Data for the rad50 strain (AID 155).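 Note: 0% = growth of vehicle-only cultures of the same strain.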 The conditions noted are these: S. cerevisiae rad50 strain growth inhibition, stronger effect = higher value. Put shortly:
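DNA repair mutant yeast, compound exposure, growth read-out; inhibition is taken relative to vehicle.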

Test [2] in a line: NCI Yeast Anticancer Drug Screen. Data for the mec2-1 strain (AID 157). As to conditions: S. cerevisiae mec2-1 strain, stronger effect = higher value. The gist of the method: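 Strain: mec2-1 (DNA repair/cell cycle alteration). Compound exposure, then growth measured; inhibition expressed relative to vehicle.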
Test [3] in a line: NCI Yeast Anticancer Drug Screen. Data for the sgs1 mgt1 strain (AID 161).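 Note: 0% = growth of cultures given vehicle only.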 The conditions noted are these: S. cerevisiae sgs1 mgt1 strain, stronger effect = higher value. Put shortly: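 Test agents were incubated with a DNA-repair-mutant yeast strain. Growth was then read and compared against vehicle-treated controls.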
Test [4] is described as follows: NCI Yeast Anticancer Drug Screen. Data for the cln2 rad14 strain (AID 165).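 Note: 0% = growth equal to vehicle treated cultures.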 The conditions noted are these: S. cerevisiae cln2 rad14 strain, stronger effect = higher value. Put shortly: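 Compounds are applied to the cln2 rad14 yeast strain, and growth is then compared with that of vehicle-treated cultures to give inhibition.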
The nature of test [5]: NCI Yeast Anticancer Drug Screen. Data for the bub3 strain (AID 167). The conditions noted are these: S. cerevisiae bub3 mutant strain, stronger effect = higher value. Put shortly:
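In this screen, a yeast mutant lacking normal mitotic checkpoint function is challenged with compound. Relative growth versus vehicle gives the inhibition value.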

Test [6] can be described thus: NCI Yeast Anticancer Drug Screen. Data for the mlh1 rad18 strain (AID 175). As to conditions: S. cerevisiae mlh1 rad18 strain growth inhibition, stronger effect = higher value. The gist of the method:
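Read-out is yeast growth inhibition, calculated against vehicle-only controls. The compound was applied to a strain engineered with DNA damage repair alterations.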

The mark [7] stands for this setting: at 5.0 µM (retest, dose inferred, filed as 0.5).
The mark [8] stands for this setting: at 50.0 µM (retest, dose inferred, filed as 5.0).

On to `Nc1c(Cl)nc(C(F)(F)F)nc1NCc1ccccc1`, for which the growth inhibition in test [1] (setting [7]) is 60%; in test [1] (setting [8]), 99% (active); in test [1] (at 50.0 µM), 39.7%; in test [2] (setting [7]) it was 99% (active); in test [2] (setting [8]) it was 99% (active); in test [2] (at 50.0 µM), 8.25%. Also, the growth inhibition in test [3] (setting [7]) is 97% (active); in test [3] (setting [8]), 99% (active); in test [3] (at 50.0 µM), 1.45%; in test [4] (setting [7]), 99% (active); in test [4] (setting [8]) it was 99% (active); in test [4] (at 50.0 µM) it was -48.1%. Moreover, the growth inhibition in test [5] (setting [7]) was 99% (active); in test [5] (setting [8]) it was 99% (active); in test [5] (at 50.0 µM) it was 23.7%; in test [6] (setting [7]) it was 91% (active); in test [6] (setting [8]), 99% (active); in test [6] (at 50.0 µM), 5.35%.
On to `C(=C\c1ccc(-[n+]2nc(-c3ccccc3)nn2-c2ccccc2)cc1)/c1ccccc1`, for which the growth inhibition in test [1] (setting [7]) is 85% (active); in test [1] (setting [8]) it was 98% (active); in test [1] (at 50.0 µM) it was 91.5% (active); in test [2] (setting [7]), 81% (active); in test [2] (setting [8]) it was 100% (active); in test [2] (at 50.0 µM), 93.4% (active). The growth inhibition in test [3] (setting [7]) was 79% (active); in test [3] (setting [8]), 100% (active); in test [3] (at 50.0 µM) it was 93.4% (active); in test [4] (setting [7]), 54%; in test [4] (setting [8]), 99% (active); in test [4] (at 50.0 µM) it was 93.2% (active). For the same molecule, the growth inhibition in test [5] (setting [7]) is 86% (active); in test [5] (setting [8]) it was 99% (active); in test [5] (at 50.0 µM) it was 92.3% (active); in test [6] (setting [7]) it was 95% (active); in test [6] (setting [8]) it was 99% (active); in test [6] (at 50.0 µM), 90.9% (active).
Turning to `CCCC1CCCC1(CC(=O)c1ccccc1)C(=O)O` (stereo not given), the growth inhibition in test [1] (setting [7]) was 21%; in test [1] (setting [8]), 52%; in test [1] (at 50.0 µM), 70.3% (active); in test [2] (setting [7]), 19%; in test [2] (setting [8]), 46%; in test [2] (at 50.0 µM) it was 64.8%. Further, the growth inhibition in test [3] (setting [7]) is 25%; in test [3] (setting [8]), 47%; in test [3] (at 50.0 µM) it was 81.7% (active); in test [4] (setting [7]) it was 24%; in test [4] (setting [8]) it was 54%; in test [4] (at 50.0 µM), 82.3% (active). The growth inhibition was 63% in test [5] (setting [7]); 76% (active) in test [5] (setting [8]); 90.2% (active) in test [5] (at 50.0 µM); 47% in test [6] (setting [7]); 72% (active) in test [6] (setting [8]); 82.5% (active) in test [6] (at 50.0 µM).
For `O=C(CCCO)N/N=C\c1ccc([N+](=O)[O-])s1`, the growth inhibition is 5% in test [1] (setting [7]); 31% in test [1] (setting [8]); 18.8% in test [1] (at 50.0 µM); -7% in test [2] (setting [7]); 23% in test [2] (setting [8]); -3.55% in test [2] (at 50.0 µM). Moreover, the growth inhibition in test [3] (setting [7]) was 8%; in test [3] (setting [8]), 39%; in test [3] (at 50.0 µM), 31.8%; in test [4] (setting [7]), -2%; in test [4] (setting [8]), 20%; in test [4] (at 50.0 µM) it was 72.2% (active). The growth inhibition in test [5] (setting [7]) is -1%; in test [5] (setting [8]) it was 17%; in test [5] (at 50.0 µM), 5.5%; in test [6] (setting [7]), 12%; in test [6] (setting [8]), 74% (active); in test [6] (at 50.0 µM) it was 62.2%.
On to `CC(C)OC(=O)c1ccc(CCC2=CC(=O)C=CC2=O)cc1`, for which the growth inhibition was 34% in test [1] (setting [7]); 89% (active) in test [1] (setting [8]); 81.1% (active) in test [1] (at 50.0 µM); 53% in test [2] (setting [7]); 99% (active) in test [2] (setting [8]); 77.2% (active) in test [2] (at 50.0 µM). Besides, the growth inhibition in test [3] (setting [7]) was 86% (active); in test [3] (setting [8]), 94% (active); in test [3] (at 50.0 µM), 87.3% (active); in test [4] (setting [7]), 76% (active); in test [4] (setting [8]), 91% (active); in test [4] (at 50.0 µM), 61.7%. Besides, the growth inhibition in test [5] (setting [7]) is 92% (active); in test [5] (setting [8]), 95% (active); in test [5] (at 50.0 µM), 87.4% (active); in test [6] (setting [7]), 66%; in test [6] (setting [8]), 98% (active); in test [6] (at 50.0 µM), 79.2% (active).
For `O=NN(CCCl)C(=O)Nc1cc(=O)[nH]c(SCc2ccccc2)n1`, the growth inhibition in test [1] (setting [7]) was -23%; in test [1] (setting [8]), 52%; in test [1] (at 50.0 µM), 8.95%; in test [2] (setting [7]), 3%; in test [2] (setting [8]) it was 10%; in test [2] (at 50.0 µM), -3.6%. The growth inhibition was -10% in test [3] (setting [7]); 33% in test [3] (setting [8]); 4.7% in test [3] (at 50.0 µM); 14% in test [4] (setting [7]); 12% in test [4] (setting [8]); 45.5% in test [4] (at 50.0 µM). The growth inhibition in test [5] (setting [7]) is 5%; in test [5] (setting [8]), 30%; in test [5] (at 50.0 µM), 16.9%; in test [6] (setting [7]), -11%; in test [6] (setting [8]), 70% (active); in test [6] (at 50.0 µM), 66.5%.
As for `Cn1cnc(=S)c2[nH]cnc21`, the growth inhibition in test [1] (setting [7]) is -1%; in test [1] (setting [8]) it was -2%; in test [1] (at 50.0 µM), 10.9%; in test [2] (setting [7]) it was -3%; in test [2] (setting [8]) it was -4%; in test [2] (at 50.0 µM), -0.45%. The growth inhibition in test [3] (setting [7]) is -2%; in test [3] (setting [8]), -5%; in test [3] (at 50.0 µM), -4.55%; in test [4] (setting [7]) it was -2%; in test [4] (setting [8]), -4%; in test [4] (at 50.0 µM) it was 59.6%. The growth inhibition in test [5] (setting [7]) was 0%; in test [5] (setting [8]) it was -5%; in test [5] (at 50.0 µM) it was -8.5%; in test [6] (setting [7]) it was -4%; in test [6] (setting [8]), -1%; in test [6] (at 50.0 µM), 4.05%.
In the case of `CN1CCN(CCn2c3c4ccccc4ccc3c3oc(=O)c4ccccc4c32)CC1`, the growth inhibition is 40% in test [1] (setting [7]); 95% (active) in test [1] (setting [8]); 38.5% in test [1] (at 50.0 µM); -13% in test [2] (setting [7]); 97% (active) in test [2] (setting [8]); 89.7% (active) in test [2] (at 50.0 µM). Moreover, the growth inhibition was 28% in test [3] (setting [7]); 96% (active) in test [3] (setting [8]); 91.2% (active) in test [3] (at 50.0 µM); 22% in test [4] (setting [7]); 92% (active) in test [4] (setting [8]); 90.4% (active) in test [4] (at 50.0 µM). For the same molecule, the growth inhibition in test [5] (setting [7]) was 19%; in test [5] (setting [8]) it was 97% (active); in test [5] (at 50.0 µM), 91.8% (active); in test [6] (setting [7]), 13%; in test [6] (setting [8]) it was 97% (active); in test [6] (at 50.0 µM), 90.8% (active).
For `CC(C)(CN1CCCCC1)C(=O)CC(SCCS(=O)(=O)O)c1ccc(Cl)c(Cl)c1` (stereo not given), the growth inhibition in test [1] (setting [7]) is 62%; in test [1] (setting [8]), 97% (active); in test [1] (at 50.0 µM) it was 95.8% (active); in test [2] (setting [7]), 33%; in test [2] (setting [8]), 97% (active); in test [2] (at 50.0 µM), 94% (active). Also, the growth inhibition in test [3] (setting [7]) is 33%; in test [3] (setting [8]), 95% (active); in test [3] (at 50.0 µM), 97.4% (active); in test [4] (setting [7]), 38%; in test [4] (setting [8]), 98% (active); in test [4] (at 50.0 µM), 88.2% (active). Also, the growth inhibition in test [5] (setting [7]) was 58%; in test [5] (setting [8]) it was 99% (active); in test [5] (at 50.0 µM), 98% (active); in test [6] (setting [7]) it was 41%; in test [6] (setting [8]), 97% (active); in test [6] (at 50.0 µM) it was 97% (active).
In the case of `COc1cc(-c2ccc(-[n+]3nc(Cc4ccc5c(c4)OCO5)nn3-c3ccccc3)c(OC)c2)ccc1-[n+]1nc(Cc2ccc3c(c2)OCO3)nn1-c1ccccc1`, the growth inhibition in test [1] (setting [7]) was 4%; in test [1] (setting [8]), 41%; in test [1] (at 50.0 µM), 68.8%; in test [2] (setting [7]) it was 1%; in test [2] (setting [8]) it was 46%; in test [2] (at 50.0 µM), 91.9% (active). Also, the growth inhibition in test [3] (setting [7]) is 1%; in test [3] (setting [8]) it was 49%; in test [3] (at 50.0 µM), 92.6% (active); in test [4] (setting [7]) it was 2%; in test [4] (setting [8]), 22%; in test [4] (at 50.0 µM), 37.1%. Also, the growth inhibition is -1% in test [5] (setting [7]); 60% in test [5] (setting [8]); 83.4% (active) in test [5] (at 50.0 µM); 2% in test [6] (setting [7]); 79% (active) in test [6] (setting [8]); 91.4% (active) in test [6] (at 50.0 µM).
